These results are taken from PubChem BioAssay AID493192 (National Center for Advancing Translational Sciences (NCATS), 2011).

Each structure is given as a SMILES string. Records with an inconclusive call do not appear. Entries that show only a call come without a potency. Calls of active or inactive are those of the source. Calls follow the shape of the dose curve; as a rule, active = well fitted activation curve with a large enough effect; inconclusive = small, poorly fitted or top-dose-only effect; inactive = no such curve, though single readings can be large or run the other way.
Potency is read from the fitted curve at half-maximal effect.

This experiment is described as follows: qHTS Assay for Identifying a Potential Treatment of Ataxia-Telangiectasia: Hit Validation.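 Also: phospho-KAP1 level by AlphaLISA as a proxy for ATM-like kinase activity.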 Particulars: Ataxia-telangiectasia cell-based hit validation qHTS, in ATM-null A-T patient fibroblasts; series mostly up to 76.9 µM. The essentials: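 hTERT-immortalized A-T patient fibroblasts (F2112) were dosed at up to 76.7 uM final for 60 min at 37C. After a further 30 min incubation, cells were lysed, and phospho-KAP1 was detected by AlphaLISA after 6 hr at 25C.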
In the case of `O=C1C(Cl)=C(Nc2ccccc2)C(=O)c2ccccc21`, the Potency is 16.4 µM (active).

Take `CCc1ccc(NC(=O)CNCc2ccc(OC)c(OC)c2)cc1`: the Potency result is “inactive”.

As to `Cc1ccnc(NC(=O)c2ccccc2NC(=O)c2ccccc2)c1`, the Potency result is “inactive”.

On to `COc1ccc2nc(C)cc(Nc3ccc(C(=O)O)cc3)c2c1`, for which the Potency entry was “inactive”.

As for `O=C(CN1C(=O)c2cccc([N+](=O)[O-])c2C1=O)NCc1ccccc1`, the Potency entry was “inactive”.

Regarding `COCCNC(=O)c1c(N)n(-c2cccc(C)c2)c2nc3ccccc3nc12`, the Potency was 41.2 µM (active).

`CNC(=O)/C=C/c1cc(C(=O)c2ccc(Cl)cc2Cl)cn1C`: the Potency result was “inactive”.

Regarding `Cc1ccc(C)c(-c2csc(Nc3ncccn3)n2)c1`, the Potency entry was “inactive”.

Consider `COc1ccc(OC)c(C2CC(c3ccccc3)=NN2C(=S)Nc2ccccc2)c1` (configuration not stated), for which the Potency result is “inactive”.

For `CC(=O)Nc1ccc(NC2=CC(=O)c3ccccc3C2=O)cc1`, the Potency result is “inactive”.

For the compound `C/C(CCC1CC(C)OC1=O)=N\NC(N)=S` (configuration not stated), the Potency entry is “inactive”.

Turning to `C=CCOC(=O)C1=C[C@H](c2coc3ccccc3c2=O)C[C@H](OCc2ccc(CO)cc2)O1`, the Potency entry is “inactive”.

As to `COc1ccc(/C=N/Nc2nc(=O)[nH]nc2C)cc1OC`, the Potency entry is “inactive”.

In the case of `CCN1CCN(CC(=O)Nc2ccc(C(C)=O)cc2)CC1`, the Potency was 26 µM (active).

`COc1ccc(Cl)cc1NC(=O)C[n+]1cccc(C)c1`: the Potency entry was “inactive”.

Consider `O=C(c1cccc(F)c1)N1CCCC(C(=O)N2CCCCCC2)C1` (configuration not stated), for which the Potency was 29.2 µM (active).

Take `CC(=O)c1sc2nc(C)c3c(c2c1N)CCCC3`: the Potency result was “inactive”.
